# Test results: PubChem BioAssay (Tox21)
# Values joined by “and” are separate entries in the source; they are usually repeats but may differ in a detail not shown here. Equal values may be shown once. Inconclusive results are not listed. Active and inactive are the calls of the source. Calls follow the shape of the dose curve; as a rule, active = well fitted activation curve with a large enough effect in the repeat runs; inconclusive = weak or mixed curves; inactive = flat fitted curve, though single readings scatter.
# Assay: A CellTox Green Cytotoxicity Assay to monitor cytotoxicity in HEK293 cells - 8 hour (AID 1224884); also: nearly all actives have a fitted effect of over 35% in size
# Settings: CellTox Green fluorescence; series mostly up to 76.8 µM; cytotoxicity increase: at the top concentration
# Text: National Center for Advancing Translational Sciences [NCATS]
# NIH Chemical Genomics Center [NCGC]
# U.S. Environmental Protection Agency [EPA]
# National Institutes of Environmental Health Sciences [NIEHS]
# National Toxicology Program [NTP]
# Cell-based models are critical for drug discovery. Determining the natural cytotoxic effects resulting from test compounds is an essential research activity. A CellTox Green Cytotoxicity Assay to monitor cytotoxicity in real time of continues cell culture during 40 hours of the compound treatment was used to screen Tox21 10K library compounds in Hek293 cells. CellTox Green Cytotoxicity Assay is a nonlytic, homogeneous, biofluorescent method to measure cytotoxicity in cell culture after experimental manipulation. The assay system uses a proprietary asymmetric cyanine dye that is excluded from viable cells but preferentially stains the dead cell's DNA. […] Viable cells produce no appreciable increases in fluorescence. Therefore, the fluorescence signal produced by the binding interaction with dead cell DNA is proportional to cytotoxicity.
# The mixture of Hek293 cell suspension and reagents were dispensed at 600cells/6 ul/well in 1536-well tissue culture treated black solid bottom plates using a Multidrop dispenser. After the assay plates were incubated at a 37 C/5% CO2 incubator for 5 hours, 23 nL of compounds dissolved in DMSO, positive and negative controls was transferred to the assay plate by a pintool work station. The plates were incubated at 37 C for 40 hours. The fluorescence intensity were measured at 0h, 8h, 16h, 24h, 32h and 40h time points using ViewLux plate reader during compound treatment.
# % is scaled to controls: 0 for no effect and ±100 for the full control effect; potency is read from the fitted curve at half-maximal effect.
Compound,cytotoxicity increase,Potency
CO/N=C(\C(=O)OC)c1ccccc1CO/N=C(\C)c1cccc(C(F)(F)F)c1,18.4% (inactive),–
C=CC(=O)[O][Sn]([CH2]CCC)([CH2]CCC)[CH2]CCC,–,21.9 µM (active)
CCCN,-4.64% (inactive),–
Oc1cc(Cl)c(Cl)c(Cl)c1Cl,14.9% (inactive),–
Clc1c(Cl)c(Cl)c(Cl)c(Cl)c1Cl,-13.2% [at 6.97 µM] (inactive),–
O=C1C2(Cl)C3(Cl)C4(Cl)C(Cl)(Cl)C5(Cl)C3(Cl)C1(Cl)C5(Cl)C24Cl (stereo not given),–,34.1 µM (active) and 52.6 µM (active)
CCOP(=S)(OCC)SC(CCl)N1C(=O)c2ccccc2C1=O (stereo not given),13% (inactive),–
O=C(N[C@@H]1N=C(c2ccccc2F)c2cccc3c2N(CC3)C1=O)c1cc2ccccc2[nH]1,–,9.52 µM (active)
COC(=O)/C=C(\C)OP(=O)(OC)OC,-3.6% (inactive),–
COc1ccc(Cc2nccc3cc(OC)c(OC)cc23)cc1OC,1.93% [at 35.3 µM] (inactive),–
COc1nc(C)nc(NC(=O)NS(=O)(=O)c2ccccc2Cl)n1,-1.62% (inactive),–
Cc1nn(-c2cc(NS(C)(=O)=O)c(Cl)cc2Cl)c(=O)n1C(F)F,-6.05% (inactive),–
CN1CCc2cc(Cl)c(O)cc2[C@H]2c3ccccc3CC[C@@H]21,-1.61% [at 35.3 µM] (inactive),–
CN1C2CCC(C)(C)C1CC(OC(=O)C(O)(c1cccs1)c1cccs1)C2 (stereo not given),-1.68% [at 35.3 µM] (inactive),–
Oc1ccc([C@H]2CNCc3c2ccc(O)c3O)cc1O,–,26.8 µM (active)
C=CCBr,-1.7% (inactive),–
BrCCCBr,-8.33% (inactive),–
ClC(Cl)C(Cl)(Cl)Cl,-4.58% (inactive),–
[Cl-].[Cl-].[Sn+2],-9.41% (inactive),–
CCOC(=O)CCN(SN(C)C(=O)Oc1cccc2c1OC(C)(C)C2)C(C)C,13.4% (inactive),–

Compound,cytotoxicity increase,Potency
O.O.O.O.O.O.O.O=S(=O)([O-])[O-].[Co+2],-15.5% (inactive),–
COc1ccc2c(c1OC)C(=O)O[C@@H]2[C@H]1c2cc3c(cc2CCN1C)OCO3,3.36% (inactive),–
O=C1C(Cl)=C(Cl)C(=O)C(Cl)=C1Cl,–,inactive
CC(C)N(C(=O)CCl)c1ccccc1,–,inactive
O=NN(CCO)CCO,0.869% (inactive),–
CCn1cc[n+](C)c1 (tested in a mixture with another compound),-10.4% (inactive),–
CCCCn1cc[n+](C)c1 (tested in a mixture with another compound),-6.01% (inactive),–
COc1c2c(cc3c1OCO3)CCN(C)C2,-3.31% [at 35.3 µM] (inactive),–
CC(=O)[O-].CC(=O)[O-].CC(=O)[O-].[Cr+3],-6.18% (inactive),–
Clc1cc(Cl)c(-c2cc(Cl)c(Cl)cc2Cl)cc1Cl,11.5% [at 35.3 µM] (inactive),–
CN1CCc2cc3c(cc2C1O)OCO3 (stereo not given),-2.69% (inactive),–
ClC1=C(Cl)[C@]2(Cl)[C@@H]3[C@H]4C[C@H]([C@@H]5O[C@H]45)[C@@H]3[C@@]1(Cl)C2(Cl)Cl,1.4% (inactive),–
CCOC(=O)Cc1ccccc1,1.24% (inactive),–
CCN(CC)Cc1nccn1-c1ccc([N+](=O)[O-])cc1C(=O)c1ccccc1Cl,16.2% [at 35.3 µM] (inactive),–
Cc1cc2c3c(c1)C(c1ccccc1)=N[C@@H](NC(=O)c1ccncc1)C(=O)N3CC2,-4.7% (inactive),–
O=Cc1ccccc1,0.376% (inactive),–
O=[N+]([O-])c1ccc(CCl)cc1,-2.19% (inactive),–
CCCC[N+]1(C)CCCC1 (tested in a mixture with another compound),-6.02% (inactive),–
O=[N+]([O-])c1cc(C(F)(F)F)c(Cl)c([N+](=O)[O-])c1Nc1ncc(C(F)(F)F)cc1Cl,–,49 µM (active)
CCC1(CC)C(=O)N=C(O)NC1=O,2.68% (inactive),–
